In the supplement of paper PMC7411640:
Where a name gives a salt, the structure may show the parent alone.

System: MDA-MB-468
Test: phospho-S6 immunofluorescence (DAPI-normalised), per-plate z-score; higher = higher phospho-S6 signal (less pathway suppression)
Conditions: 24 h
Experimental: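 GPCR-targeted compound library (MedChemExpress HY-L006) tested on MDA-MB-468 PTEN-null TNBC cells in 384-well plates at 0.1, 1 or 10 uM, combined with vehicle, GDC0941 450 nM or lapatinib 1 uM, for 24 h. Phospho-S6 (S240/244) immunofluorescence normalised to DAPI and expressed as a per-plate z-score; values are the mean of biological triplicates.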

Structure (SMILES) | phospho-S6 immunofluorescence (z-score) (co-treatment: GDC0941 450 nM) | phospho-S6 immunofluorescence (z-score) (co-treatment: lapatinib 1 uM) | phospho-S6 immunofluorescence (z-score) (co-treatment: vehicle)
Cc1c(C(=O)NN2CCCCC2)nn(-c2ccc(Cl)cc2Cl)c1-c1ccc(I)cc1 (compound 10 µM) | -1.91 | -1.68 | -2.82
c1cc(CN2CCCNCCNCCCNCC2)ccc1CN1CCCNCCNCCCNCC1 [Plerixafor (octahydrochloride)] (compound 10 µM) | -0.24 | 0.37 | -0.74
Clc1ccccc1CN1CCc2sccc2C1 [Ticlopidine (hydrochloride)] (compound 10 µM) | -1.14 | -0.33 | -0.63
CNC(=C[N+](=O)[O-])NCCSCc1csc(CN(C)C)n1 [Nizatidine] (compound 10 µM) | -1.38 | 0.52 | 1.38
COc1cc2nc(N3CCN(C(=O)C4CCCO4)CC3)nc(N)c2cc1OC (configuration not stated) [Terazosin (hydrochloride dihydrate)] (compound 10 µM) | 0.82 | 0.9 | 0.87
CN(C)CCN(Cc1ccccc1)c1ccccn1 [Tripelennamine (hydrochloride)] (compound 10 µM) | -0.07 | -0.31 | -0.41
CN(C)CCC(c1ccc(Br)cc1)c1ccccn1 (configuration not stated) [Brompheniramine (maleate)] (compound 10 µM) | 0.58 | -0.17 | 0.3
CC(C)[C@H](NC(=O)[C@H](CCCN=C(N)N)NC(=O)[C@@H](N)CC(=O)O)C(=O)N[C@@H](Cc1ccc(O)cc1)C(=O)N[C@H](C(=O)N[C@@H](Cc1cnc[nH]1)C(=O)N1CCC[C@H]1C(=O)N[C@@H](Cc1ccccc1)C(=O)O)C(C)C [Angiotensin II 5-valine] (compound 10 µM) | 1.16 | 0.49 | 0.07
O=c1cc(CN2CCOCC2)occ1OCCCCCSc1ccnc2cc(C(F)(F)F)ccc12 (compound 10 µM) | -2.93 | -3.04 | -3.82
c1cc(CN2CCCNCCNCCCNCC2)ccc1CN1CCCNCCNCCCNCC1 [Plerixafor] (compound 10 µM) | -0.31 | 0.01 | 0.2
CCCCCN(CCCOC)C(=O)C(CCC(=O)O)NC(=O)c1ccc(Cl)c(Cl)c1 (configuration not stated) [Loxiglumide] (compound 10 µM) | 0.5 | 0.64 | 0.51
OCCN1CCN(CCCN2c3ccccc3Sc3ccc(C(F)(F)F)cc32)CC1 [Fluphenazine (dihydrochloride)] (compound 10 µM) | -3.94 | -6.77 | -2.87
CS(=O)(=O)c1cc(F)cc2c3c(n(Cc4ccc(Cl)cc4)c12)[C@@H](CC(=O)O)CC3 [Laropiprant] (compound 10 µM) | 0.48 | 0.81 | 0.75
C[N+]1(C)CCC(OC(=O)C(O)(c2ccccc2)C2CCCC2)C1 (configuration not stated) [Glycopyrrolate] (compound 10 µM) | 0.59 | 0.25 | 1.14
C[C@]12C=CC(=O)C=C1CC[C@H]1[C@@H]3C[C@@H](O)[C@](O)(C(=O)CO)[C@@]3(C)C[C@H](O)[C@@]12F [Triamcinolone] (compound 10 µM) | 0.04 | 0.82 | 0.94
CCCN(CCc1cccs1)[C@H]1CCc2c(O)cccc2C1 [Rotigotine (Hydrochloride)] (compound 10 µM) | -0.16 | 0.3 | -0.63
CN(C)CCOC(c1ccccc1)c1ccccc1 [Diphenhydramine (hydrochloride)] (compound 10 µM) | -0.32 | -0.09 | 0.32
c1cnc(NCc2ccc(CNc3ncccn3)cc2)nc1 (compound 10 µM) | -0.12 | -0.26 | -0.11
C[C@]12CCC(=O)C=C1CC[C@@H]1[C@@H]2CC[C@@]2(C)[C@H]1CC[C@]2(O)C(=O)CO [Cortodoxone] (compound 10 µM) | -0.95 | 1.37 | -0.43
